Bioassay records deposited in PubChem BioAssay by Broad Institute.
The full list was thinned out, with hits kept by preference.
miR-122 inh: miR-122 suppressors via Renilla sensor increase, primary screen, cell-based, Huh7 psiCHECK-miR122, Renilla luciferase, single point | activation, % at 12.5 µM | 48 h | actives 0.14% (n = 340,000) | AID 623901, 2012;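 active = mean activation of 30% or more, with every replicate also reaching 30%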;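 also: 0% = median of neutral control wells and 100% = median of positive control wells; higher luciferase signal means stronger suppression of miR-122 activity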
* hit, by the source's call.

SMILES	miR-122 inh
COc1cccc(-c2cnc3c(c2)C(=O)N([C@H](C)CO)C[C@@H](C)[C@@H](CN(C)C(=O)CC2CC2)O3)c1	8.3
C[C@H](CO)N1C[C@H](C)[C@@H](CN(C)Cc2ccc(C(F)(F)F)cc2)Oc2c(NC(=O)c3cnccn3)cccc2C1=O	-113.9
CN1c2ccc(-c3ccccc3F)cc2[C@H]2[C@H](CCN2S(=O)(=O)c2ccccc2F)[C@H]1CO	-99.7
C[C@@H]1CN([C@@H](C)CO)C(=O)c2cc(-c3cccnc3)cnc2O[C@@H]1CN(C)Cc1ccc(Oc2ccccc2)cc1	2.3
CCC(=O)Nc1ccc2c(c1)OC[C@@H](C)N(C(=O)c1ccncc1)C[C@H](C)[C@H](OC)CN(C)C2=O	1.5
CC(C)C#Cc1ccc2c(c1)O[C@H](CN(C)C(=O)Nc1ccccc1)[C@@H](C)CN([C@@H](C)CO)S2(=O)=O	-100.5
C[C@@H]1CN([C@@H](C)CO)C(=O)Cc2cc(NC(=O)Nc3cccc4ccccc34)ccc2O[C@@H]1CN(C)C(=O)NC1CCCCC1	-167.0
COc1ccc(CN(C)C[C@H]2Oc3c(NC(=O)NC4CCCCC4)cccc3C(=O)N([C@H](C)CO)C[C@@H]2C)cc1	-255.2
CCCNC(=O)N(C)C[C@H]1Oc2ncc(C#CCC(C)C)cc2C(=O)N([C@H](C)CO)C[C@@H]1C	-2.1
C[C@@H]1CN([C@@H](C)CO)C(=O)c2cc(-c3cccc(F)c3)cnc2O[C@H]1CN(C)CC1CCCC1	9.6
CC(=O)N(C)C[C@H]1Oc2cc(C#CC3CCCCC3)ccc2S(=O)(=O)N([C@@H](C)CO)C[C@H]1C	12.9
C[C@H](CO)N1C[C@H](C)[C@H](CN(C)C(=O)CC2CC2)Oc2cc(C#CCC3CCCC3)ccc2S1(=O)=O	-6.1
CCNC(=O)C[C@@H]1CC[C@@H]2[C@@H](COc3ccc(NC(=O)c4ccccc4)cc3C(=O)N2C)O1	41.7*
C[C@H](O)C#Cc1cnc2c(c1)C(=O)N([C@H](C)CO)C[C@@H](C)[C@@H](CN(C)C(=O)CN(C)C)O2	3.1
C[C@H](CO)N1C[C@H](C)[C@H](CN(C)Cc2ccccn2)Oc2cc(-c3ccncc3)ccc2S1(=O)=O	5.9
C[C@@H]1CN([C@@H](C)CO)S(=O)(=O)c2ccc(C#C[C@@H](C)O)cc2O[C@@H]1CN(C)C(=O)c1ccncc1	13.3
C[C@@H]1CN([C@H](C)CO)C(=O)c2cc(/C=C/c3ccccc3)cnc2O[C@H]1CN(C)C(=O)c1ccncc1	4.5
Cc1ccc(C(=O)N/N=C\c2ccc[nH]2)cc1[N+](=O)[O-]	69.0*
C[C@@H]1CN([C@H](C)CO)S(=O)(=O)c2ccc(-c3ccccc3)cc2O[C@@H]1CN(C)Cc1cccnc1	-14.0
C[C@H](CO)N1C[C@H](C)[C@H](CN(C)Cc2ccc(C(=O)Nc3ccccc3N)cc2)Oc2ccc(NC(=O)C3CCCCC3)cc2CC1=O	-95.0
C[C@@H]1CN([C@@H](C)CO)S(=O)(=O)c2ccc(C#C[C@@H](C)O)cc2O[C@H]1CN(C)Cc1cccnc1	7.7
C[C@H]1CN([C@@H](C)CO)S(=O)(=O)c2ccc(-c3cccc(C#N)c3)cc2O[C@H]1CN(C)C(=O)Nc1ccccc1F	-4.2
C[C@@H]1CN([C@H](C)CO)S(=O)(=O)c2ccc(-c3ccncc3)cc2O[C@H]1CN(C)Cc1ccccc1	-7.8
CC(C)CC#Cc1cnc2c(c1)C(=O)N([C@H](C)CO)C[C@@H](C)[C@@H](CN(C)C(=O)Nc1ccccc1F)O2	-0.7
CC(=O)Nc1ccc2c(c1)C(=O)N(C)[C@H]1CC[C@@H](CC(=O)NCc3ccc(Cl)cc3)O[C@H]1CO2	-130.0
SMILES	miR-122 inh
COc1ccc(-c2c(C)nn3c(N)c(-c4ccccc4)cnc23)cc1OC	45.4*
COc1cccc(/C=N/Nc2ccc([N+](=O)[O-])cn2)c1O	32.7*
COc1ccc(-c2cnc3c(c2)C(=O)N([C@@H](C)CO)C[C@H](C)[C@H](CN(C)C(=O)C2CCOCC2)O3)cc1	-5.8
CCOc1ccc(CCNC(=O)C2CCN(S(=O)(=O)N3CCC(C)CC3)CC2)cc1OCC	33.3*
CC(C)C#Cc1ccc2c(c1)O[C@@H](CN(C)Cc1ccncc1)[C@H](C)CN([C@H](C)CO)S2(=O)=O	-3.2
C[C@H](CO)N1C[C@H](C)[C@@H](CN(C)C(=O)Nc2ccc(F)cc2)Oc2cc(C#CC3(O)CCCC3)ccc2S1(=O)=O	-30.0
C[C@H]1CN([C@@H](C)CO)S(=O)(=O)c2ccc(C#Cc3ccccc3F)cc2O[C@@H]1CN(C)C(=O)Cc1ccccc1	-12.2
C[C@H](CO)N1C[C@H](C)[C@@H](CN(C)Cc2cccc(F)c2)Oc2ncc(C3=CCCCC3)cc2C1=O	-9.4
COc1ccc(-c2cnc3c(c2)C(=O)N([C@H](C)CO)C[C@H](C)[C@H](CN(C)C(=O)C2CCOCC2)O3)cc1	-3.9
CC(C)CC#Cc1cnc2c(c1)C(=O)N([C@@H](C)CO)C[C@@H](C)[C@@H](CN(C)C(=O)NC1CCCC1)O2	13.6
CCCNC(=O)N(C)C[C@@H]1Oc2ncc(C#C[C@H](C)O)cc2C(=O)N([C@@H](C)CO)C[C@@H]1C	-2.2
O=C(C[C@@H]1C[C@H]2c3cc(NS(=O)(=O)c4ccc(F)cc4)ccc3O[C@H]2[C@H](CO)O1)NCc1ccc(Oc2ccccc2)cc1	-150.2
CN1C(=O)c2cc(NC(=O)c3cccc(F)c3)ccc2OC[C@H]2O[C@@H](CC(=O)O)CC[C@H]21	53.3*
CC(C)C#Cc1cnc2c(c1)C(=O)N([C@H](C)CO)C[C@@H](C)[C@@H](CN(C)C(=O)CC1CC1)O2	0.5
CCCC(O)C#Cc1cnc2c(c1)C(=O)N([C@H](C)CO)C[C@H](C)[C@H](CN(C)S(=O)(=O)c1ccccc1)O2 (stereo partly drawn)	-0.9
COC(=O)c1cc(=O)n2c(-c3ccc(OC)cc3)csc2n1	37.6*
COc1ccc(-c2c(C(C)=O)c(C)nc3sc4c(c23)NC(c2ccccc2)NC4=O)cc1 (stereo not drawn)	35.8*
C[C@H](CO)N1C[C@H](C)[C@H](CN(C)Cc2ccccc2)Oc2ncc(-c3cncnc3)cc2C1=O	-0.1
CCOC(=O)Nc1cc2c(c(N)n1)N=C(c1ccccc1)CN2	-118.9
CCNC(=O)C[C@H]1CC[C@@H]2[C@@H](COc3ccc(NC(=O)c4cccc(C(F)(F)F)c4)cc3C(=O)N2C)O1	53.3*
C[C@H](CO)N1C[C@H](C)[C@@H](CN(C)C(=O)C2CCC2)Oc2ncc(/C=C/c3ccccc3)cc2C1=O	-24.0
COc1ccccc1CNc1nc(NCC2CC2)nc2ccsc12	43.0*
C[C@@H]1CN([C@@H](C)CO)C(=O)c2cc(/C=C/c3ccccc3)cnc2O[C@@H]1CN(C)C(=O)c1ccncc1	8.0
C[C@H]1CN([C@@H](C)CO)C(=O)c2cc(-c3ccc(C#N)cc3)cnc2O[C@@H]1CN(C)CC1CCOCC1	-0.4
COc1ccc(S(=O)(=O)N(C)C[C@@H]2Oc3cc(-c4ccccc4OC)ccc3S(=O)(=O)N([C@@H](C)CO)C[C@@H]2C)cc1	0.9
CCOc1ccc(NS(=O)(=O)c2ccc(NC(=S)NC(=O)CC(C)C)cc2)cc1	-165.8
COc1ccc(-c2cnc3c(c2)C(=O)N([C@H](C)CO)C[C@H](C)[C@@H](CN(C)Cc2ccccn2)O3)cc1	-2.6
O=S(=O)(Nc1ccc(Cl)cc1)c1ccc2c(c1)CCO2	-122.6
CCCC#Cc1ccc2c(c1)O[C@H](CN(C)C(=O)c1cccnc1)[C@H](C)CN([C@H](C)CO)S2(=O)=O	11.3
C[C@H]1CN([C@@H](C)CO)S(=O)(=O)c2ccc(-c3cncnc3)cc2O[C@H]1CN(C)C(=O)Cc1cccnc1	-18.6
